{
  "source": "paper PMC11006913",
  "assay_in_all_cases": "PBM; 200 nM protein, PBS",
  "conditions_in_all_cases": "dsDNA, one strand shown",
  "key": {"HOXB9 [1]": {"target": "HOXB9 (Homo sapiens, UniProt P17482 171-250, T197M)", "sequence (P17482 171-250 T197M)": "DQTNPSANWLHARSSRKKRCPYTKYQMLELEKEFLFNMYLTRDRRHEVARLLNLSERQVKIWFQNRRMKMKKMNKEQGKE"}, "SIX6 [2]": {"target": "T1, SIX6 (Homo sapiens, UniProt O95475 114-200, L167I)", "T1 sequence": "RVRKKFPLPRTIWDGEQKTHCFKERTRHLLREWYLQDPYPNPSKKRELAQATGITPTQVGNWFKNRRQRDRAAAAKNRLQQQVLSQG"}, "SIX6 [3]": {"target": "T2, SIX6 (Homo sapiens, UniProt O95475 114-200, L143V)", "T2 sequence": "T1 sequence with L30V, I54L"}, "SIX6 [4]": {"target": "T3, SIX6 (Homo sapiens, UniProt O95475 114-200, H141N)", "T3 sequence": "T1 sequence with H28N, I54L"}, "SIX6 [5]": {"target": "T4, SIX6 (Homo sapiens, UniProt O95475 114-200, T165P)", "T4 sequence": "T1 sequence with T52P, I54L"}, "SIX6 [6]": {"target": "T5, SIX6 (Homo sapiens, UniProt O95475 114-200, L167M)", "T5 sequence": "T1 sequence with I54M"}, "SIX6 [7]": {"target": "T6, SIX6 (Homo sapiens, UniProt O95475 114-200, L143M)", "T6 sequence": "T1 sequence with L30M, I54L"}, "SIX6 [8]": {"target": "T7, SIX6 (Homo sapiens, UniProt O95475 114-200, L143I)", "T7 sequence": "T1 sequence with L30I, I54L"}, "SIX6 [9]": {"target": "T8, SIX6 (Homo sapiens, UniProt O95475 114-200, T165G)", "T8 sequence": "T1 sequence with T52G, I54L"}, "HOXB9 [10]": {"target": "HOXB9 (Homo sapiens, UniProt P17482 171-250)", "sequence (P17482 171-250)": "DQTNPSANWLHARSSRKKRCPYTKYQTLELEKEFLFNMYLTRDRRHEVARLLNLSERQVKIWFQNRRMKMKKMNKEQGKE"}, "SIX6 [11]": {"target": "T9, SIX6 (Homo sapiens, UniProt O95475 114-200, T139Q)", "T9 sequence": "T1 sequence with T26Q, I54L"}, "SIX6 [12]": {"target": "T10, SIX6 (Homo sapiens, UniProt O95475 114-200, T165A)", "T10 sequence": "T1 sequence with T52A, I54L"}, "SIX6 [13]": {"target": "T11, SIX6 (Homo sapiens, UniProt O95475 114-200, L167V)", "T11 sequence": "T1 sequence with I54V"}, "SIX6 [14]": {"target": "T12, SIX6 (Homo sapiens, UniProt O95475 114-200)", "T12 sequence": "T1 sequence with I54L"}, "SIX6 [15]": {"target": "T13, SIX6 (Homo sapiens, UniProt O95475 114-200, T165I)", "T13 sequence": "T1 sequence with T52I, I54L"}, "HOXB9 [16]": {"target": "HOXB9 (Homo sapiens, UniProt P17482 171-250, R186Q)", "sequence (P17482 171-250 R186Q)": "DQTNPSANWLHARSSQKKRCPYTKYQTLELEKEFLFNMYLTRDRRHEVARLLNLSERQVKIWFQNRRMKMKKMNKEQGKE"}, "HOXC9 [17]": {"target": "HOXC9 (Homo sapiens, UniProt P31274 178-260, K195R)", "sequence (P31274 178-260 K195R)": "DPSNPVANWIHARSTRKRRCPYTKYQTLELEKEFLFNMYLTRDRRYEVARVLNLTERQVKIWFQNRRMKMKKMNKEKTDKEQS"}, "HOXC10 [18]": {"target": "HOXC10 (Homo sapiens, UniProt Q9NYD6 254-340)", "sequence (Q9NYD6 254-340)": "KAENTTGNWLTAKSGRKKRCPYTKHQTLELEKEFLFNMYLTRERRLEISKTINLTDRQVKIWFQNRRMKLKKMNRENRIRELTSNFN"}, "ALX4": {"target": "ALX4 (Homo sapiens, UniProt Q9H161 200-286, Q225E)", "sequence (Q9H161 200-286 Q225E)": "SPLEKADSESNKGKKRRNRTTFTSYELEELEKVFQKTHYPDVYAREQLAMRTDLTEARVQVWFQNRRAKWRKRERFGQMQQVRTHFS"}, "HOXA2 [19]": {"target": "HOXA2 (Homo sapiens, UniProt O43364 129-215, R185T)", "sequence (O43364 129-215 R185T)": "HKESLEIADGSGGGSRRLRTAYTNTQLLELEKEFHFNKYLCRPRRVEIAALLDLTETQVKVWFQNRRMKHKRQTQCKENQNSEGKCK"}, "HOXC9 [20]": {"target": "HOXC9 (Homo sapiens, UniProt P31274 178-260)", "sequence (P31274 178-260)": "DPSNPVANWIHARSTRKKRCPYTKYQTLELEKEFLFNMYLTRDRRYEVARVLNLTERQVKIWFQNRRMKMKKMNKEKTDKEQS"}, "HOXD13 [21]": {"target": "HOXD13 (Homo sapiens, UniProt P35453 263-343, T313R)", "sequence (P35453 263-343 T313R)": "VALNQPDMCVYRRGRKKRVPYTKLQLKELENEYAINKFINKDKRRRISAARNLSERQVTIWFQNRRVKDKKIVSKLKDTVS"}, "HOXC9 [22]": {"target": "HOXC9 (Homo sapiens, UniProt P31274 178-260, R193K)", "sequence (P31274 178-260 R193K)": "as the sequence (P31274 178-260) above, with R16K counted along it"}, "HOXA2 [23]": {"target": "HOXA2 (Homo sapiens, UniProt O43364 129-215, R185K)", "sequence (O43364 129-215 R185K)": "as the sequence (O43364 129-215 R185T) above, with T57K counted along it"}, "HOXD13 [24]": {"target": "HOXD13 (Homo sapiens, UniProt P35453 263-343)", "sequence (P35453 263-343)": "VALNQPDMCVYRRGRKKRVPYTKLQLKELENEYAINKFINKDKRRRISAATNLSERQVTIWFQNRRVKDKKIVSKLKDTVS"}, "HOXC10 [25]": {"target": "HOXC10 (Homo sapiens, UniProt Q9NYD6 254-340, K271E)", "sequence (Q9NYD6 254-340 K271E)": "as the sequence (Q9NYD6 254-340) above, with K18E counted along it"}, "HOXD13 [26]": {"target": "HOXD13 (Homo sapiens, UniProt P35453 263-343, T313A)", "sequence (P35453 263-343 T313A)": "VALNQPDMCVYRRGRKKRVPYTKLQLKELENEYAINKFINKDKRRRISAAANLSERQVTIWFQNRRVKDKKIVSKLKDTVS"}, "HOXC9 [27]": {"target": "HOXC9 (Homo sapiens, UniProt P31274 178-260, R222W)", "sequence (P31274 178-260 R222W)": "as the sequence (P31274 178-260) above, with R45W counted along it"}, "HOXA2 [28]": {"target": "HOXA2 (Homo sapiens, UniProt O43364 129-215, Y150S)", "sequence (O43364 129-215 Y150S)": "as the sequence (O43364 129-215 R185T) above, with Y22S, T57R counted along it"}, "HOXA2 [29]": {"target": "HOXA2 (Homo sapiens, UniProt O43364 129-215)", "sequence (O43364 129-215)": "as the sequence (O43364 129-215 R185T) above, with T57R counted along it"}},
  "note": "Positions count from the first letter of the chain named.",
  "data": [
    {"sequence": "CAGCTGCG", "values": [
      {"measurement": "binding signal", "setting": "HOXB9 [1]", "value": "8.53 upbm affinity estimate (log intensity, higher = more binding, comparable within an allelic series)"},
      {"measurement": "binding signal", "setting": "SIX6 [2]", "value": "9.16 upbm affinity estimate (log intensity, higher = more binding, comparable within an allelic series)"},
      {"measurement": "binding signal", "setting": "SIX6 [3]", "value": "9.03 upbm affinity estimate (log intensity, higher = more binding, comparable within an allelic series)"},
      {"measurement": "binding signal", "setting": "SIX6 [4]", "value": "9.09 upbm affinity estimate (log intensity, higher = more binding, comparable within an allelic series)"},
      {"measurement": "binding signal", "setting": "SIX6 [5]", "value": "9 upbm affinity estimate (log intensity, higher = more binding, comparable within an allelic series)"},
      {"measurement": "binding signal", "setting": "SIX6 [6]", "value": "9.04 upbm affinity estimate (log intensity, higher = more binding, comparable within an allelic series)"},
      {"measurement": "binding signal", "setting": "SIX6 [7]", "value": "9.22 upbm affinity estimate (log intensity, higher = more binding, comparable within an allelic series)"},
      {"measurement": "binding signal", "setting": "SIX6 [8]", "value": "9.01 upbm affinity estimate (log intensity, higher = more binding, comparable within an allelic series)"},
      {"measurement": "binding signal", "setting": "SIX6 [9]", "value": "9.19 upbm affinity estimate (log intensity, higher = more binding, comparable within an allelic series)"},
      {"measurement": "binding signal", "setting": "HOXB9 [10]", "value": "8.16 upbm affinity estimate (log intensity, higher = more binding, comparable within an allelic series)"},
      {"measurement": "binding signal", "setting": "SIX6 [11]", "value": "9.25 upbm affinity estimate (log intensity, higher = more binding, comparable within an allelic series)"},
      {"measurement": "binding signal", "setting": "SIX6 [12]", "value": "9.08 upbm affinity estimate (log intensity, higher = more binding, comparable within an allelic series)"},
      {"measurement": "binding signal", "setting": "SIX6 [13]", "value": "9.05 upbm affinity estimate (log intensity, higher = more binding, comparable within an allelic series)"},
      {"measurement": "binding signal", "setting": "SIX6 [14]", "value": "9.08 upbm affinity estimate (log intensity, higher = more binding, comparable within an allelic series)"},
      {"measurement": "binding signal", "setting": "SIX6 [15]", "value": "9.09 upbm affinity estimate (log intensity, higher = more binding, comparable within an allelic series)"},
      {"measurement": "binding signal", "setting": "HOXB9 [16]", "value": "8.31 upbm affinity estimate (log intensity, higher = more binding, comparable within an allelic series)"}
    ]},
    {"sequence": "CAATAAAC", "values": [
      {"measurement": "binding signal", "setting": "HOXB9 [1]", "value": "9.69 upbm affinity estimate (log intensity, higher = more binding, comparable within an allelic series)"},
      {"measurement": "binding signal", "setting": "HOXC9 [17]", "value": "12.5 upbm affinity estimate (log intensity, higher = more binding, comparable within an allelic series)"},
      {"measurement": "binding signal", "setting": "HOXC10 [18]", "value": "12.2 upbm affinity estimate (log intensity, higher = more binding, comparable within an allelic series)"},
      {"measurement": "binding signal", "setting": "ALX4", "value": "10.6 upbm affinity estimate (log intensity, higher = more binding, comparable within an allelic series)"},
      {"measurement": "binding signal", "setting": "HOXA2 [19]", "value": "9.38 upbm affinity estimate (log intensity, higher = more binding, comparable within an allelic series)"},
      {"measurement": "binding signal", "setting": "HOXB9 [10]", "value": "11.8 upbm affinity estimate (log intensity, higher = more binding, comparable within an allelic series)"},
      {"measurement": "binding signal", "setting": "HOXC9 [20]", "value": "12.7 upbm affinity estimate (log intensity, higher = more binding, comparable within an allelic series)"},
      {"measurement": "binding signal", "setting": "HOXD13 [21]", "value": "10.9 upbm affinity estimate (log intensity, higher = more binding, comparable within an allelic series)"},
      {"measurement": "binding signal", "setting": "HOXC9 [22]", "value": "12.5 upbm affinity estimate (log intensity, higher = more binding, comparable within an allelic series)"},
      {"measurement": "binding signal", "setting": "HOXA2 [23]", "value": "11.7 upbm affinity estimate (log intensity, higher = more binding, comparable within an allelic series)"},
      {"measurement": "binding signal", "setting": "HOXD13 [24]", "value": "12.2 upbm affinity estimate (log intensity, higher = more binding, comparable within an allelic series)"},
      {"measurement": "binding signal", "setting": "HOXC10 [25]", "value": "11.4 upbm affinity estimate (log intensity, higher = more binding, comparable within an allelic series)"},
      {"measurement": "binding signal", "setting": "HOXD13 [26]", "value": "11.9 upbm affinity estimate (log intensity, higher = more binding, comparable within an allelic series)"},
      {"measurement": "binding signal", "setting": "HOXB9 [16]", "value": "11.5 upbm affinity estimate (log intensity, higher = more binding, comparable within an allelic series)"},
      {"measurement": "binding signal", "setting": "HOXC9 [27]", "value": "11.1 upbm affinity estimate (log intensity, higher = more binding, comparable within an allelic series)"},
      {"measurement": "binding signal", "setting": "HOXA2 [28]", "value": "10.7 upbm affinity estimate (log intensity, higher = more binding, comparable within an allelic series)"},
      {"measurement": "binding signal", "setting": "HOXA2 [29]", "value": "9.11 upbm affinity estimate (log intensity, higher = more binding, comparable within an allelic series)"}
    ]}
  ]
}
